# This is a sample that favours compounds with a hit; in the whole collection about 2.2% have one here.
# MEKK3 PB1 HTS = raises or lowers MEK5 binding to the human MEKK3 PB1 domain. bead-based flow cytometry, Alexa488-MEK5 binding to MEKK3; actives lie on both sides; 0 = blocked by unlabeled MEK5, 100 = vehicle. 290,000 compounds, 1.4% hits. Q99759. binding response (% of control), % at 10 µM;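 active means binding response more than 3 SD above or below the average of its plate-row segment, actives on both sides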;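 further: Alexa488 bead fluorescence after subtracting the streptavidin-only scavenger bead signal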
# Target sequence (Q99759 whole entry, looked up, the tested form may be a part): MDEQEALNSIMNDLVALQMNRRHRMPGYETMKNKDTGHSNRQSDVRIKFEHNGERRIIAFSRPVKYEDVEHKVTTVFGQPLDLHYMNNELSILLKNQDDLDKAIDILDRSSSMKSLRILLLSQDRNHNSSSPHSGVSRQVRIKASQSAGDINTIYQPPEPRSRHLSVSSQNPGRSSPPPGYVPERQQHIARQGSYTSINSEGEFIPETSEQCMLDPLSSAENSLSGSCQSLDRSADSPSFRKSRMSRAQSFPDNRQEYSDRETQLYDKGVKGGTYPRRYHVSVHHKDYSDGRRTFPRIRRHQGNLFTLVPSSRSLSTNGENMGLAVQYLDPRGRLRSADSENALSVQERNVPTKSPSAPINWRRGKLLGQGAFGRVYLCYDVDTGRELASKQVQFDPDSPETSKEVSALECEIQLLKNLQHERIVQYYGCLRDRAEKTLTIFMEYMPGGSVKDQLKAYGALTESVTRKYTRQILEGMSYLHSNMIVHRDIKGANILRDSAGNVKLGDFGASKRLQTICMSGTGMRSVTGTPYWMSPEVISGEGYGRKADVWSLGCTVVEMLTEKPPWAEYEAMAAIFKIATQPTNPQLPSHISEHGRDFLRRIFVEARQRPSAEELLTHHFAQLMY
# VLA-4 inh = inhibition in a human VLA-4 binding assay; VLA-4 expressing cells, ligand binding flow cytometry; inhibition, % (about 7 µM as worked out from the volumes in the protocol); P13612; 330,000 compounds, 0.2% hits; in the data active means inhibition above about 50%
# MEKK2 mut-MEK5 = signal of MEK5 binding to mutant human MEKK2 PB1 domain. 290,000 compounds, 0.35% hits. percent response, % at 10 µM. bead flow cytometry, Alexa488-MEK5 binding to MEKK2 mutant. AID 1530; in the data active means percent response above about 24%, passing the limit was not always enough
# MEKK2 WT-MEK5 = raises or lowers MEK5 binding to wildtype human MEKK2 PB1 domain; bead flow cytometry, Alexa488-MEK5 binding to MEKK2 WT; actives lie on both sides; binding response (% of control), % at 10 µM; 290,000 compounds, 1.1% hits; in the data active means binding response below about 67% or above about 130%
# MEKK2wt confirm = raises or lowers MEK5 binding to wildtype human MEKK2, retest | shares compounds with MEKK3 PB1 HTS | binding response (% of control), % at 10 µM | bead flow cytometry, Alexa488-MEK5 binding to MEKK2 WT; actives lie on both sides | AID 1892 | 5,900 compounds, 2.4% hits; in the data active means binding response below about 16% or above about 210%; inactive means in between
# MEKK2mut confirm = signal of MEK5 binding to mutant human MEKK2, retest | shares compounds with MEKK3 PB1 HTS | 5,900 compounds, 2% hits | percent response, % at 10 µM | bead flow cytometry, Alexa488-MEK5 binding to MEKK2 mutant; in the data active means percent response mostly above about 71%, no sharp cut-off; inactive means mostly below about 38%;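 further: higher means compound restores mutant binding toward wildtype level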
# MEKK3 confirm = MEKK3-MEK5 PB1 inhibition, single concentration confirmation; 5,900 compounds, 1.8% hits; binding response (% of control), % at 10 µM; bead flow cytometry, Alexa488-MEK5 binding to MEKK3; stronger effect = lower value; AID 1894; shares compounds with MEKK3 PB1 HTS;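 active means binding response below 72% of control, or above a set upper limit, though filed actives all read lower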
# Numbers stand for hits; i = inactive; nt = no result shown; [ ] = dose if it differs, or a comment.
SMILES,MEKK3 PB1 HTS,VLA-4 inh,MEKK2 mut-MEK5,MEKK2 WT-MEK5,MEKK2wt confirm,MEKK2mut confirm,MEKK3 confirm
CCOc1ccc(-n2c(SCc3cc(=O)oc4cc(C)c(C(C)C)cc34)nnc2-c2cccnc2)cc1,128.0,i,i,i,i,i,i
Cc1cc(NC(=O)CSc2nccn2-c2cccc(Cl)c2)no1,i,i,i,i,nt,nt,nt
O=C(CN1C(=O)NC2(CCCCC2)C1=O)NCc1cccs1,154,i,i,i,i,i,i
CSCC[C@H](N)C(=O)NCC1CCC(C(=O)Nc2ccc3c(c2)OCO3)CC1 (some centres not stated),i,i,i,i,nt,nt,nt
CCC[C@H](CN[C@@H](CNC)[C@H](C)CC)NCCc1cc(C(F)(F)F)cc(C(F)(F)F)c1,i,i,i,158,i,i,i
Cc1ccc(C)c(N(CC(=O)NCc2ccc3c(c2)OCO3)C(=O)CCC(=O)Nc2ccccn2)c1,82[inhibitor],i,i,i,i,i,i
COCCNC(=O)CN(C(=O)CCC(=O)Nc1ccccn1)c1ccccc1F,70[inhibitor],i,i,i,i,i,i
CC(=O)Nc1ccc(NC(=O)c2c(C)c(-c3ccccc3)nc3ccccc23)cc1,nt,i,nt,nt,nt,nt,nt
CN1CCN(C(=O)/C(=C\c2cccs2)NC(=O)c2ccco2)CC1,134.0,i,i,i,i,i,i
Cn1c(CS(=O)Cc2c(Cl)cccc2Cl)nnc1SCc1ccc(Cl)cc1 (configuration not stated),34[inhibitor],i,i,i,i,i,i
O=C(COc1cc2oc(=O)cc(-c3ccccc3)c2cc1Cl)NCc1ccccn1,i,i,i,i,nt,nt,nt
O=C(O)c1cc(Cl)c(Cl)cc1C(=O)Nc1cccnc1,i,i,i,i,nt,nt,nt
CC(C)NC(=S)N1CCN(S(=O)(=O)c2cccc(C(F)(F)F)c2)CC1,i,i,i,i,nt,nt,nt
COc1cc(CNCCN2CCOCC2)ccc1OCc1ccc(Cl)cc1,i,i,i,i,nt,nt,nt
COc1cccc(CC2(CO)CCCN(Cc3ccc(C)s3)C2)c1 (configuration not stated),i,i,i,i,nt,nt,nt
Brc1ccc(-c2nnc(-c3cccnc3)c3conc23)cc1,80[inhibitor],i,i,i,i,i,i
CCC1CCCCN1C(=O)c1ccc2c(c1)C(=O)N(c1ccc(C)cc1)C2=O (configuration not stated),i,i,i,i,nt,nt,nt
Brc1ccc(-c2csc(/N=C/N3CCCC3)n2)cc1,i,i,i,i,nt,nt,nt
CN(C)CCC(=O)c1ccc(Cl)cc1,i,i,27,i,i,i,i
CC(Cc1ccccc1)NC(=O)/C=C/c1ccc([N+](=O)[O-])cc1 (configuration not stated),150,i,i,i,i,i,i
O=C(CN1CCOCC1)Nc1cccc(C(=O)Nc2cccc(C(F)(F)F)c2)c1,i,i,i,i,nt,nt,nt
CN1CCN(Cc2cc(Cl)c3cccnc3c2OC(=O)c2cccs2)CC1,72[inhibitor],i,i,i,i,i,i
Cc1ccccc1OCC(O)CNC1CCC(NCC(O)COc2ccccc2C)CC1 (configuration not stated),i,i,76,219,207,70,i
O=C(O)COc1ccccc1/C=N/NC(=O)CSc1nc2ccccc2n1Cc1ccccc1Cl,i,i,i,i,nt,nt,nt
COc1ccccc1NS(=O)(=O)c1cccc(C(=O)N/N=C2\CC(=O)CC(C)(C)C2)c1,142.0,i,i,i,i,i,i
SMILES,MEKK3 PB1 HTS,VLA-4 inh,MEKK2 mut-MEK5,MEKK2 WT-MEK5,MEKK2wt confirm,MEKK2mut confirm,MEKK3 confirm
O=C(O)/C(=C/c1ccco1)NC(=O)c1ccccc1,128.0,i,i,i,i,i,i
COc1cccc(NC(=O)CN2CCc3ccccc3C2)c1,i,i,i,i,nt,nt,nt
CC(=O)NS(=O)(=O)c1ccc(NC(=O)c2ccc3c(c2)OCO3)cc1,i,nt,i,i,nt,nt,nt
COC(=O)CCC(=O)OC1(C)C(=O)C=C2C=C(C3CC3)N(C(CO)CO)C=C2C1=O (configuration not stated),i,i,i,151.0,i,i,i
CC/C(=N/NC(=O)c1ccccc1O)c1c(C)[nH]n(-c2ccccc2)c1=O,nt,i,nt,nt,nt,nt,nt
O=[N+]([O-])c1cc2c(cc1CN1CCN(CCOCCO)CC1)OCO2,i,i,i,149,i,i,i
Cc1ccc2c(c1)CCCN2C(=O)NC1CCCCC1,i,i,i,i,nt,nt,nt
COc1ccc(-c2nsc3c(N4CCCC4)ncnc23)cc1,-1.0[inhibitor],i,i,-2.0[inhibitor],i,i,i
O=C(NNC(=O)c1cccc(C(F)(F)F)c1)c1ccncc1,i,i,i,i,nt,nt,nt
Cc1cc2oc(=O)cc(CSc3nnc(-c4cccs4)o3)c2cc1C(C)C,134.0,i,i,i,i,i,i
Cc1ccc(C(=O)N/C(=C\c2ccc(-c3ccc(Cl)cc3)o2)C(=O)NCCCN(C)C)cc1,43[inhibitor],i,i,i,i,i,i
O=C(NN1C(=O)c2ccc(-c3ccc4c(c3)C(=O)N(NC(=O)c3cccnc3)C4=O)cc2C1=O)c1cccnc1,135,i,i,i,i,i,i
COc1ccc(NC(=O)NCCCN2CCN(c3cc(C)ccc3C)CC2)cc1,i,i,25.0,135.0,i,i,i
COC(=O)c1ccc(C(=S)N2CCOCC2)cc1,nt,i,nt,nt,nt,nt,nt
Cc1nnc(SCC(=O)N(C2CCCCC2)C2CCS(=O)(=O)C2)n1N (configuration not stated),nt,i,nt,nt,nt,nt,nt
CCN(CC)CCCNC(=O)CN1N=C(c2ccc(OC)cc2)CCC1=O,i,i,i,i,nt,nt,nt
O=C(C[n+]1ccccc1)Nc1c(Cl)cc(Cl)cc1Cl,i,i,i,i,nt,nt,nt
CCN(C(=O)c1cc2c(=O)[nH]c3ccc(C)cc3c2s1)c1ccc(OC)cc1,i,i,i,i,nt,nt,nt
C=C(C)c1cccc(C(C)(C)NC(=O)NCc2ccc(OC)c(OC)c2)c1,i,i,i,i,nt,nt,nt
CN(C(=O)CSc1nnc(-c2ccccc2)c(-c2ccccc2)n1)C1CCS(=O)(=O)C1 (configuration not stated),137,i,i,i,i,i,i
O=C(/C=C/c1cccc([N+](=O)[O-])c1)NCCSCc1ccc(Cl)cc1Cl,130,i,i,i,i,i,i
COc1cc(/C=C(/NC(=O)c2ccccc2)C(=O)N2CCN(C)CC2)c([N+](=O)[O-])cc1OC,130.0,i,i,i,i,i,i
COc1ccc([N+](=O)[O-])cc1NC(=O)C1CCCN1S(=O)(=O)c1cccs1 (configuration not stated),nt,i,nt,nt,nt,nt,nt
